Source: PubChem BioAssay AID1159580 (chemical genetic matrix, 2015)
The campaign covered roughly 5,500 compounds. About 2,000 (36%) were called active. Not shown: some 18% with an inconclusive outcome. Rule as the data show it: active = normalized growth mostly below about 0.91 (no sharp cut-off); inconclusive = no clear call, values can overlap the other calls; inactive = mostly above about 0.92. The list shows a part of the results.

Assay: chemical genetic growth profiling, strain panel (AID 1159580);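 also: tested at 20 µM; growth read once vehicle control cultures reached saturation at 30 °C; 1 = growth at the plate median or of vehicle wells; lower values mean less growth of the strain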
Details: growth OD

Measured: normalized growth

NC(=O)c1cc([N+](=O)[O-])cc([N+](=O)[O-])c1
inactive: S. cerevisiae deletion strains, locus YJR075W, strain HOC1, hits give low values 1 | S. cerevisiae deletion strains, locus YKL009W, strain mrt4, hits give low values 0.985 | S. cerevisiae deletion strains, locus YKL068W, hits give low values 1 | S. cerevisiae deletion strains, locus YKL085W, strain MDH1 (second series), hits give low values 0.999 | S. cerevisiae deletion strains, locus YKL085W, strain MDH1, hits give low values 0.999 | S. cerevisiae deletion strains, locus YKL160W, strain elf1, hits give low values 1.01 | S. cerevisiae deletion strains, locus YKL190W, strain CNB1, hits give low values 1.01 | S. cerevisiae deletion strains, locus YKR001C, strain vps1, hits give low values 0.997 | S. cerevisiae deletion strains, locus YKR026C, strain gcn3, hits give low values 1.02 | S. cerevisiae deletion strains, locus YKR091W, strain srl3, hits give low values 1.02 | S. cerevisiae deletion strains, locus YLL001W, strain dnm1, hits give low values 1.06 | S. cerevisiae deletion strains, locus YLL026W, hits give low values 1.01 | S. cerevisiae deletion strains, locus YLL041C, strain sdh2, hits give low values 1 | S. cerevisiae deletion strains, locus YLR027C, strain aat2, hits give low values 0.989 | S. cerevisiae deletion strains, locus YLR039C, strain RIC1, hits give low values 1.24 | S. cerevisiae deletion strains, locus YLR058C, strain SHM2, hits give low values 1.01 | S. cerevisiae deletion strains, locus YLR102C, strain apc9, hits give low values 1 | S. cerevisiae deletion strains, locus YLR113W, strain HOG1, hits give low values 0.988 | S. cerevisiae deletion strains, locus YLR221C, strain rsa3, hits give low values 1.02 | S. cerevisiae deletion strains, locus YLR258W, strain gsy2, hits give low values 1 | S. cerevisiae deletion strains, locus YLR262C, strain YPT6 (second series), hits give low values 1.11 | S. cerevisiae deletion strains, locus YLR262C, strain YPT6, hits give low values 1.2 | S. cerevisiae deletion strains, locus YLR268W, strain sec22, hits give low values 0.963 | S. cerevisiae deletion strains, locus YLR320W, strain mms22, hits give low values 1.01 | S. cerevisiae deletion strains, locus YLR330W, strain CHS5, hits give low values 1.02 | S. cerevisiae deletion strains, locus YLR342W, strain FKS1 (second series), hits give low values 1.02 | S. cerevisiae deletion strains, locus YLR342W, strain FKS1, hits give low values 1.02 | S. cerevisiae deletion strains, locus YLR357W, strain rsc2, hits give low values 1 | S. cerevisiae deletion strains, locus YLR370C, strain arc18, hits give low values 1.02 | S. cerevisiae deletion strains, locus YLR371W, strain rom2, hits give low values 0.998 | S. cerevisiae deletion strains, locus YLR384C, strain iki3, hits give low values 1.02 | S. cerevisiae deletion strains, locus YLR418C, strain cdc73, hits give low values 0.861 | S. cerevisiae deletion strains, locus YML016C, strain PPZ1, hits give low values 1.03 | S. cerevisiae deletion strains, locus YML032C, strain rad52, hits give low values 0.974 | S. cerevisiae deletion strains, locus YML120C, strain ndi1, hits give low values 1.02 | S. cerevisiae deletion strains, locus YML124C, strain tub3, hits give low values 0.998 | S. cerevisiae deletion strains, locus YMR058W, strain fet3, hits give low values 0.955 | S. cerevisiae deletion strains, locus YMR078C, strain ctf18, hits give low values 0.999 | S. cerevisiae deletion strains, locus YMR125W, strain sto1, hits give low values 1.01 | S. cerevisiae deletion strains, locus YMR129W, hits give low values 1.02 | S. cerevisiae deletion strains, locus YMR205C, strain PFK2, hits give low values 1.04 | S. cerevisiae deletion strains, locus YMR223W, strain ubp8, hits give low values 0.979 | S. cerevisiae deletion strains, locus YMR231W, strain pep5, hits give low values 1.01 | S. cerevisiae deletion strains, locus YMR307W, strain GAS1, hits give low values 0.972 | S. cerevisiae deletion strains, locus YNL067W, strain RPL9B, hits give low values 0.999 | S. cerevisiae deletion strains, locus YNL071W, strain lat1, hits give low values 0.998 | S. cerevisiae deletion strains, locus YNL128W, strain TEP1, hits give low values 0.982 | S. cerevisiae deletion strains, locus YNL183C, strain NPR1, hits give low values 0.935 | S. cerevisiae deletion strains, locus YNL209W, strain ssb2, hits give low values 1.01 | S. cerevisiae deletion strains, locus YNL233W, strain BNI4, hits give low values 1.01 | S. cerevisiae deletion strains, locus YNL250W, strain rad50, hits give low values 1.01 | S. cerevisiae deletion strains, locus YNL271C, strain bni1, hits give low values 0.974 | S. cerevisiae deletion strains, locus YNL298W, strain CLA4, hits give low values 0.983 | S. cerevisiae deletion strains, locus YNL307C, strain MCK1, hits give low values 0.979 | S. cerevisiae deletion strains, locus YNL322C, strain KRE1 (second series), hits give low values 1.04 | S. cerevisiae deletion strains, locus YNL322C, strain KRE1, hits give low values 1.02 | S. cerevisiae deletion strains, locus YNR049C, strain mso1, hits give low values 1.01 | S. cerevisiae deletion strains, locus YNR052C, strain pop2, hits give low values 0.985 | S. cerevisiae deletion strains, locus YOL006C, strain TOP1, hits give low values 0.927 | S. cerevisiae deletion strains, locus YOL012C, strain htz1 0.763 | S. cerevisiae deletion strains, locus YOL147C, strain pex11, hits give low values 0.998 | S. cerevisiae deletion strains, locus YOR001W, strain rrp6, hits give low values 0.984 | S. cerevisiae deletion strains, locus YOR061W, strain CKA2, hits give low values 1.01 | S. cerevisiae deletion strains, locus YOR069W, strain VPS5, hits give low values 1.01 | S. cerevisiae deletion strains, locus YOR070C, strain gyp1, hits give low values 1 | S. cerevisiae deletion strains, locus YOR080W, strain dia2, hits give low values 1.02 | S. cerevisiae deletion strains, locus YOR083W, strain WHI5, hits give low values 1.02 | S. cerevisiae deletion strains, locus YOR106W, strain vam3, hits give low values 1 | S. cerevisiae deletion strains, locus YOR136W, strain idh2, hits give low values 0.993 | S. cerevisiae deletion strains, locus YOR144C, strain elg1, hits give low values 0.998 | S. cerevisiae deletion strains, locus YOR184W, strain ser1, hits give low values 0.976 | S. cerevisiae deletion strains, locus YOR231W, strain MKK1, hits give low values 0.963 | S. cerevisiae deletion strains, locus YOR265W, strain rbl2, hits give low values 1 | S. cerevisiae deletion strains, locus YOR270C, strain vph1, hits give low values 1.02 | S. cerevisiae deletion strains, locus YOR290C, strain snf2, hits give low values 1.01 | S. cerevisiae deletion strains, locus YOR316C, strain cot1, hits give low values 0.995 | S. cerevisiae deletion strains, locus YPL051W, strain arl3, hits give low values 0.97 | S. cerevisiae deletion strains, locus YPL055C, strain LGE1, hits give low values 0.96 | S. cerevisiae deletion strains, locus YPL078C, strain atp4, hits give low values 1.01 | S. cerevisiae deletion strains, locus YPL106C, strain sse1, hits give low values 1.02 | S. cerevisiae deletion strains, locus YPL240C, strain hsp82, hits give low values 1.01 | S. cerevisiae deletion strains, locus YPL241C, strain CIN2, hits give low values 1.03 | S. cerevisiae deletion strains, locus YPL256C, strain CLN2, hits give low values 0.965 | S. cerevisiae deletion strains, locus YPR119W, strain clb2, hits give low values 1 | S. cerevisiae deletion strains, locus YPR141C, strain kar3, hits give low values 1 | S. cerevisiae deletion strains, locus YPR163C, strain tif3, hits give low values 0.995 | S. cerevisiae deletion strains, locus YPR167C, strain met16, hits give low values 0.992 | S. cerevisiae deletion strains, strain wtn01, hits give low values 0.98 | S. cerevisiae strains, strain wild type, hits give low values 1.01
active: S. cerevisiae deletion strains, locus YNL248C, strain rpa49, hits give low values 0.879
